Assay outcomes from PubChem.
JMJD2A Tudor inh = JMJD2A Tudor domain (human) inhibition; AlphaScreen JMJD2A-Tudor / H3K4me3 peptide binding; Potency, µM (top dose mostly 114 µM), for inactives: top-dose activity change, negative = inhibition, hits mostly inhibitors; 390,000 compounds, 4.4% hits; AID 504339; note: % is set by controls: 0 for no effect and ±100 for the full control effect; nearly all actives have a fitted effect of over 50% in size
Sfp PPTase inh = Sfp phosphopantetheinyl transferase inhibition | Biochemical Sfp PPTase activity, qHTS | Potency, µM, for inactives: largest response in the series, negative = inhibition, most hits filed as inhibitors | 310,000 compounds, 3.5% hits;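 note: the enzyme is Sfp with the accession as filed and its product quenches rhodamine fluorescence; 0% = enzyme reaction without inhibitor and -100% = no enzyme wells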
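Fluorescence-quenching assay with 15 nM Sfp, 5 uM rhodamine-CoA and 12.5 uM BHQ-2-labelled ybbR peptide in pH 7.6 Hepes/MgCl2 buffer. Enzyme was pre-incubated with compound for 15 min at room temperature. Rate was taken from the 30-min fluorescence change (525/598 nm).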
G9a inh = inhibitors of human histone lysine methyltransferase G9a | G9a H3K9 monomethylation, AlphaScreen, 2 h | Q96KQ7 | 350,000 compounds, 8.8% hits | Potency, µM (titrated, usually from 102 µM), for the others: at the top dose activity, negative = inhibition, actives largely listed as inhibitors | AID 504332; note: % is set by controls: 0 for no effect and ±100 for the full control effect; nearly all actives have a fitted effect of over 75% in size
Target sequence (Q96KQ7 913-1193 limits assumed): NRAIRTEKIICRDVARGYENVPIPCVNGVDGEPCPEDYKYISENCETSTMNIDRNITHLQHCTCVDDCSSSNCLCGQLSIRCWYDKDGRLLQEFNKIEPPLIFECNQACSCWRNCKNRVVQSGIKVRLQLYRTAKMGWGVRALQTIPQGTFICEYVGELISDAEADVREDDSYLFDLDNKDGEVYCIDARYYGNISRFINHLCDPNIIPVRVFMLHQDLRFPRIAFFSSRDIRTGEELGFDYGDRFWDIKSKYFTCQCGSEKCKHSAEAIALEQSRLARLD
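Compounds were preincubated with 20 nM G9a for 15 min, after which biotinylated H3K9 peptide (500 nM) and SAM (20 uM) started a 2 h room-temperature reaction. Monomethylated product was quantified by antibody-based AlphaScreen chemiluminescence.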
12-LOX inh = blocks human arachidonate 12S-lipoxygenase. P18054. Potency, µM (series often up to 108 µM), for the others: at the top dose activity change, negative = inhibition, hits mostly inhibitors. purified 12hLO, xylenol orange hydroperoxide absorbance. 580,000 compounds, 1.1% hits; note: % is set by controls: 0 for no effect and ±100 for the full control effect
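Purified human 12hLO at 150 nM in 25 mM Hepes, 0.01% Triton X-100, pH 7.0, preincubated 15 min at room temperature with compound. Reaction started with 40 uM arachidonic acid, 30 min at room temperature. Hydroperoxide measured by Fe-xylenol orange, 573/405 nm absorbance ratio.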
BAZ2B block = inhibitors of human BAZ2B bromodomain; AlphaScreen BAZ2B-H3K14Ac peptide displacement; Potency, µM (doses to about 114 µM), for the others: at the top dose activity change, negative = inhibition, most hits filed as inhibitors; 360,000 compounds, 4.4% hits; note: % is set by controls: 0 for no effect and ±100 for the full control effect; nearly all actives have a fitted effect of over 60% in size
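Compounds, titrated to a top concentration of 110 uM, were incubated 30 min at room temperature with preformed BAZ2B/acetyl-K14 H3 peptide complex (50 nM each). Proximity signal was measured by AlphaScreen after 20 min with beads.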
HP1b chromo inh = inhibitors of HP1-beta chromodomain binding to methylated histone tails | P83916 | 390,000 compounds, 0.56% hits | Potency, µM (titrated, usually from 114 µM), for inactives: at the top dose activity change, negative = inhibition, hits mostly inhibitors | AID 540317 | AlphaScreen HP1-beta / biotin-H3K9me3 peptide binding; note: nearly all actives have a fitted effect of over 70% in size
Target sequence (P83916 whole entry, looked up): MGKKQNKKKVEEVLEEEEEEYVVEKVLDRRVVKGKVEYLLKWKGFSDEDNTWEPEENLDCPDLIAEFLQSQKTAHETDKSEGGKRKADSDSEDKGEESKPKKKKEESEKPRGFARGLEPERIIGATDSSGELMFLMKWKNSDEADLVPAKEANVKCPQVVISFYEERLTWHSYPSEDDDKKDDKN
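AlphaScreen: HP1-beta (50 nM) preformed 30 min with biotin-H3(1-18)K9me3 peptide (50 nM) in PBS pH 7.4, 0.01% Tween-20. Compound added for 30 min at RT, then streptavidin donor/nickel chelate acceptor beads (10 ug/mL) for 30 min.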
The depositor's hits bear a star; [ ] = another dose, or the depositor's remark. Most compounds without a hit are left out; they make up all but 8.7% or so of the library. Calls come from the whole dose curve; as a rule, active = well fitted curve in the direction sought with a large enough effect; inconclusive = small, poorly fitted or top-dose-only effect, or another doubt; inactive = no such curve, though single readings can be large; an effect the other way counts as inactive or inconclusive. Potency is the fitted concentration of half-maximal effect.

For COc1ccc(/C=N/NC(=O)Nc2cccc3nsnc23)cc1 the results were JMJD2A Tudor inh 71µM*, Sfp PPTase inh 6%, G9a inh 0%[59 µM], 12-LOX inh -3%, BAZ2B block -28% and HP1b chromo inh 11%.
`C=CCOC(=O)COc1cc(C)cc2oc(=O)cc(-c3ccccc3)c12` gave 12-LOX inh -27%.
Screening CNC(=S)N1N=C(c2ccc(Br)cc2)CC1c1ccc(Br)cc1 (stereo unspecified) returned JMJD2A Tudor inh -27%, Sfp PPTase inh 0%, G9a inh -11%[59 µM], 12-LOX inh inconclusive, BAZ2B block -3% and HP1b chromo inh 22%.
Screening CC1=C(C#N)C(=O)NC(=O)/C1=C\c1ccc(-c2ccc(C)cc2[N+](=O)[O-])o1 returned JMJD2A Tudor inh 32µM*, Sfp PPTase inh 50µM*, G9a inh 18µM*, 12-LOX inh 11µM*, BAZ2B block 45µM* and HP1b chromo inh inconclusive.
`C#CCOCCOCCOCCNc1nc(N2CCN(C(=O)Cn3cc(CCCN=C(N)N)nn3)CC2)nc(N2CCN(C(=O)[C@H](CCCCN)n3cc(CCC(=O)O)nn3)CC2)n1` gave JMJD2A Tudor inh -4%, G9a inh -8%[2.33 µM], 12-LOX inh inconclusive, BAZ2B block -9% and HP1b chromo inh 23%.
For CCc1cccc(NC(=O)Cn2c(COc3ccc(OC)cc3)nc(C)c(CCO)c2=O)c1 the results were 12-LOX inh 18%.
`CC(C)c1ccccc1NC(=O)c1nn(C)c(=O)c2ccccc12` gave 12-LOX inh -14%.
For CCN(CC)c1ccc(-n2c(C)c(C(C)=O)c(C(C)=O)c2C)cc1 the results were JMJD2A Tudor inh 89µM*, Sfp PPTase inh -7%, G9a inh inconclusive, 12-LOX inh 2% and HP1b chromo inh inconclusive.
Cn1nc(C(=O)Nc2ccc(S(=O)(=O)N3CCCCC3)cc2)c2ccccc2c1=O was read as JMJD2A Tudor inh -19%, Sfp PPTase inh -2%, G9a inh inconclusive, 12-LOX inh -12%, BAZ2B block -27% and HP1b chromo inh 14%.
`CCOC(=O)COc1nc(-c2ccco2)c2c(c1C#N)CCC2` gave 12-LOX inh -18%.
Screening CCn1c(-c2ccc(C)cc2)n[nH]c1=S returned JMJD2A Tudor inh 7.9µM*, Sfp PPTase inh inconclusive, G9a inh 1.3µM*, 12-LOX inh inconclusive, BAZ2B block -24% and HP1b chromo inh 16%.
Screening COC(=O)c1cc2oc(C)cc2n1CC(=O)Nc1ccc(C)c(C)c1 returned JMJD2A Tudor inh -25%, Sfp PPTase inh -19%, G9a inh inconclusive, 12-LOX inh -6%, BAZ2B block -6% and HP1b chromo inh 2%.
For CCCc1cc(=O)oc2c(C)c(OC(C)C(=O)NCCCn3ccnc3)ccc12 (stereo unspecified) the results were 12-LOX inh 64%.
`O=C(CSc1nnnn1C1CCCC1)N1CCN(S(=O)(=O)c2ccc3ccccc3c2)CC1` gave 12-LOX inh -10%.
Screening CC(=O)c1cccc(NC(=O)CSC(=O)c2ccccc2)c1 returned JMJD2A Tudor inh 5%, Sfp PPTase inh -14%, G9a inh 20µM*, 12-LOX inh -14%, BAZ2B block 5% and HP1b chromo inh 47%.
Screening COc1ccc2oc(C(=O)NCCc3ccccc3)c(C)c2c1 returned JMJD2A Tudor inh 9%, G9a inh -10%[2.33 µM], 12-LOX inh inconclusive, BAZ2B block 8% and HP1b chromo inh 27%.
`COc1cc(/C=N/S(=O)(=O)CCc2ccccc2)cc(OC)c1O` gave JMJD2A Tudor inh -9%, Sfp PPTase inh -1%, G9a inh 50µM*, 12-LOX inh -18%, BAZ2B block -23% and HP1b chromo inh 13%.
O=C(c1ccco1)N1CCN(Cc2cccnc2)CC1 was read as JMJD2A Tudor inh 3.5µM*, Sfp PPTase inh inconclusive, G9a inh 3.5µM*, 12-LOX inh inconclusive, BAZ2B block 25µM* and HP1b chromo inh -45%.
